Screening data as filed in PubChem BioAssay.
Rows were chosen to be rich in hits. Some 7.5% of all compounds tested hit in one or more screens of this group.
TSHR antag: antagonists of human thyroid stimulating hormone receptor | P16473 | TSHR-expressing cells, TSH-stimulated cAMP HTRF, 2 h; hits give low values | activity change, negative = inhibition, % at 11.5 µM | 330,000 compounds, 0.2% hits | AID 504810;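 active = activity change below a set negative limit, meaning inhibition stronger than a set level, cut at about -70% in these data; inconclusive = activity change between two set negative limits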
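Cell-based HTRF cAMP assay; TSHR cells + compound, TSH EC80 (4nM final), 2 h, 37 deg C. Lysis with anti-cAMP cryptate and cAMP-d2, 30 min RT, read 665/620 nm.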
VP16 counter: Gal4-VP16 reporter inhibition counter-screen; Drosophila S2 Gal4-VP16 UAS-luciferase, luminescence, 20 h; Potency, µM (top dose mostly 53.6 µM), usual class: inhibitors; 310,000 compounds, 3.5% hits; AID 2546;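 note: Gal4-VP16 expression switched on by copper sulfate through the metallothionein promoter; nearly all actives have a fitted effect of over 50% in size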
ELG1 repair inh: ELG1-dependent DNA repair inhibition; HEK293T ELG1-luciferase reporter, luminescence, 16 h; DNA damage induced by 5-fluorouridine; Potency, µM (top dose mostly 46.1 µM), actives largely listed as inhibitors; 330,000 compounds, 2.3% hits; note: nearly all actives have a fitted effect of over 55% in size
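In this reporter screen, reduction of luminescence relative to DMSO vehicle indicated activity. Compounds and 5-fluorouridine were added together to 2,000 cells per well, incubated for 16 hr at 37 °C, then developed with ONE-Glo.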
RORgamma inh: blocks mouse ROR gamma transcriptional activity; P51450; Drosophila S2 Gal4-RORgamma UAS-luciferase reporter, 20 h; Potency, µM (top dose mostly 53.6 µM), hits mostly inhibitors; 310,000 compounds, 5.4% hits; note: nearly all actives have a fitted effect of over 60% in size
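Drosophila Schneider cells stably carrying a metallothionein-driven Gal4 DBD–ROR gamma fusion and a UAS-Photinus luciferase reporter were exposed to compound for 1 hr, then induced with copper sulfate (700 uM final) for 20 hr at ambient temperature before luminescence reading.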
B2AR arrestin: agonists driving beta-arrestin recruitment to human beta2-adrenergic receptor; P07550; beta-arrestin recruitment to beta2AR, cell-based reporter; Potency, µM (series often up to 46.1 µM), most hits filed as activators; 330,000 compounds, 0.02% hits; note: nearly all actives have a fitted effect of over 65% in size
Target sequence (P07550 whole entry, looked up): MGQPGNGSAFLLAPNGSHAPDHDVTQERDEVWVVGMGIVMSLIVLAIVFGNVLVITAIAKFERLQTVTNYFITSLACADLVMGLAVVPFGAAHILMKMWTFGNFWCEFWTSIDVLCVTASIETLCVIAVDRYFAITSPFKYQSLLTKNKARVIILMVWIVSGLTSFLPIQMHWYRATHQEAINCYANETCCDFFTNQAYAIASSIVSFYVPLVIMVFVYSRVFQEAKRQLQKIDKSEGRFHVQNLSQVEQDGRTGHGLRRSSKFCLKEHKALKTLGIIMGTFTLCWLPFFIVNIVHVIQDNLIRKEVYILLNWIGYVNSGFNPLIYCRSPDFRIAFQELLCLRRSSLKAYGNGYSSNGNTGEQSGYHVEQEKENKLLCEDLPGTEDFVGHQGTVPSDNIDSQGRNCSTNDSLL
Of the large screens only hits and unclear results are named; the others gave an inactive call. Unless noted, calls come from the whole dose curve; as a rule, active = well fitted curve in the direction sought with a large enough effect; inconclusive = small, poorly fitted or top-dose-only effect, or another doubt; inactive = no such curve, though single readings can be large; an effect the other way counts as inactive or inconclusive.

O=C1c2c(O)ccc([N+](=O)[O-])c2C(=O)c2c([N+](=O)[O-])ccc(O)c21	VP16 counter 11.2µM, RORgamma inh 6.31µM (no result: TSHR antag, ELG1 repair inh, B2AR arrestin)
COc1ccc(C(=O)NNC(=O)c2cccc(S(=O)(=O)N3CCOCC3)c2)cc1	none (no result: VP16 counter, RORgamma inh)
CCOc1ccc(/C=C2/Sc3ccc(C(=O)N4CCN(C(=O)c5ccco5)CC4)cc3N(C)C2=O)cc1OC	ELG1 repair inh 21µM
CN(C)S(=O)(=O)c1cccc(NC(=S)Nc2cccc3cnccc23)c1	VP16 counter inconclusive, ELG1 repair inh 20.6µM, RORgamma inh inconclusive
COc1ccc2nc(C)cc(N/N=C/c3ccccc3)c2c1	none (no result: VP16 counter, RORgamma inh)
Cc1ccc(-n2c(-c3ccc(Cl)cc3)n[nH]c2=S)c(C)c1	VP16 counter 1.1µM, RORgamma inh 1.4µM
CCn1c(CCCCc2n[nH]c(=S)n2CC)n[nH]c1=S	ELG1 repair inh inconclusive, RORgamma inh 5.6µM
COc1ccccc1Oc1ccc(N2CC(C(=O)OCC(=O)c3ccccc3)CC2=O)cc1 (centres undefined)	ELG1 repair inh inconclusive
O=C(NNC(=O)c1csc(-c2cccnc2)n1)c1ccccc1	none
Cn1c(=O)[nH]c(=O)c2c1nc(CN1CCN(c3ccccc3F)CC1)n2CCCc1ccccc1	ELG1 repair inh 6.51µM
Cc1cccc(N2CCN(C(=O)c3cc4n(n3)C(C(F)(F)F)CC(c3ccco3)N4)CC2)c1C (centres undefined)	VP16 counter inconclusive, ELG1 repair inh 21µM
COc1ccc(-c2cn(-c3ccc(C)cc3C)c(=S)[nH]2)cc1OC	VP16 counter inconclusive, ELG1 repair inh inconclusive, RORgamma inh inconclusive
COc1ccc(CC(=S)NCCc2ccccc2)cc1	none
CCCC(=O)OC/C(O)=C(\C#N)c1nc2ccccc2[nH]1	VP16 counter inconclusive, ELG1 repair inh inconclusive, RORgamma inh 3.98µM
Cc1ccccc1NS(=O)(=O)c1ccc(OCC(=O)NCc2ccccn2)cc1	none
O=C(N/N=C/c1c[nH]c2ccccc12)c1cc(-c2ccc(-c3ccccc3)cc2)n[nH]1	VP16 counter inconclusive, ELG1 repair inh inconclusive, RORgamma inh 5.62µM
CN(c1ccccc1)S(=O)(=O)c1ccc(Cl)nc1	none
OC1(c2ccc(F)cc2)CSC(=Nc2cccnc2)N1Cc1ccco1 (centres undefined)	VP16 counter inconclusive, ELG1 repair inh 23.1µM, RORgamma inh inconclusive
CCOc1c(C)cnc2c1c(=O)n(Cc1c(F)cccc1Cl)c(=O)n2C	none
Cc1ccc(C(=O)N(CCc2ccccc2)Cc2ccccc2)cc1S(=O)(=O)N1CCCCC1	ELG1 repair inh inconclusive (no result: VP16 counter, RORgamma inh)
COc1ccc(OC)c(S(=O)(=O)ON2C(=O)c3ccccc3C2=O)c1	VP16 counter 7.94µM, RORgamma inh 5.62µM
CC1CC(OC(=O)C(O)c2ccccc2)CC(C)(C)C1 (centres undefined)	none (no result: TSHR antag, ELG1 repair inh, B2AR arrestin)
CCOC(=O)N1CCC(c2cc(=O)n3[nH]c(C)c(-c4ccc(F)cc4)c3n2)CC1	VP16 counter 13µM, RORgamma inh 10µM
O=C(O)c1ccccc1N/N=C/C1=C(N2CCOCC2)C(=C\c2ccccc2)/CC1	ELG1 repair inh inconclusive, RORgamma inh inconclusive
C/C(=N\NC(=O)c1ccco1)c1ccc(C(=O)O)s1	none
C/C(Cn1nc([N+](=O)[O-])cc1C)=N\NC(=O)COc1ccccc1[N+](=O)[O-]	VP16 counter inconclusive
C#CCOCCOCCOCCNc1nc(N2CCN(C(=O)CCCCCCCCCCNC(=O)[C@H](CCCCN)n3cc(C[C@@H](C)CC)nn3)CC2)nc(N2CCN(C(=O)CCCCCCCCCCNC(=O)[C@@H]([C@H](C)O)n3cc(C)nn3)CC2)n1	ELG1 repair inh inconclusive (no result: VP16 counter, RORgamma inh)
CCc1sc(C(=O)Nc2nc(C)cs2)cc1C	VP16 counter 11µM, ELG1 repair inh inconclusive, RORgamma inh 5µM
Cc1cccc(Cn2cccc2/C=C2/C(=N)N3C=CSC3=NC2=O)c1	VP16 counter 7.9µM, RORgamma inh 8.9µM
CCOc1ccc(/C=N/NC(=S)NC2CC3C=CC2C3)cc1 (centres undefined)	VP16 counter 3.2µM, RORgamma inh 1µM
CC(C)(C)C(=O)NC(=S)NNC(=O)c1ccncc1	RORgamma inh inconclusive
Fc1ccc(-n2cc(-c3ccccc3)c3c(=S)nc[nH]c32)cc1	VP16 counter 1µM, RORgamma inh 1.26µM
CN(C(=O)c1cc(-c2ccccc2)on1)C1CCCCC1	ELG1 repair inh inconclusive
COc1ccccc1CN1CC[C@@]2(CCCN(C(=O)c3cccc(F)c3)C2)C1	none (no result: TSHR antag, ELG1 repair inh, B2AR arrestin)
O=C1OC(c2cccs2)=N/C1=C\c1ccc(-c2cccc(Cl)c2)o1	RORgamma inh inconclusive
O=C(NCc1ccc(F)cc1)C1CCC(CNS(=O)(=O)c2cccs2)CC1 (centres undefined)	ELG1 repair inh inconclusive
Nc1nc2ccccc2n1C(=O)c1ccco1	VP16 counter inconclusive, ELG1 repair inh inconclusive, RORgamma inh 11.2µM
COC(=O)NC(CC(C)=O)c1ccc(F)cc1 (centres undefined)	none (no result: TSHR antag, ELG1 repair inh, B2AR arrestin)
Cc1noc(C)c1-c1cncnc1Nc1ccccc1	none (no result: TSHR antag, ELG1 repair inh, B2AR arrestin)
O=C1/C(=C\c2ccccn2)SC(=S)N1Nc1ncc(C(F)(F)F)cc1Cl	VP16 counter inconclusive, RORgamma inh 11.2µM
COC(=O)c1ccc2c(=O)[nH]c(CN3c4ccccc4CC3C)nc2c1 (centres undefined)	ELG1 repair inh inconclusive
CCCc1cc(C(=O)OCC(=O)N(CCC)c2c(N)n(Cc3ccccc3)c(=O)[nH]c2=O)sc1C	none (no result: VP16 counter, RORgamma inh)
CCOC(=O)N1CCc2c(sc3c2c(=O)n(-c2ccc(CC)cc2)c(=O)n3CC(=O)NCC2CCCO2)C1 (centres undefined)	ELG1 repair inh inconclusive
COc1cccc(-c2nc(N3CCNCC3)c3ccccc3n2)c1	none (no result: TSHR antag, ELG1 repair inh, B2AR arrestin)
Cc1sc(NC(=O)CN2CCN(c3ccccn3)CC2)c(C#N)c1C	ELG1 repair inh 12µM, RORgamma inh inconclusive
O=C(N/N=C/c1ccccc1C(=O)O)c1ccccc1Br	none
COc1ccc(-c2nc3ccccc3c(C(=O)Nc3ccc(S(=O)(=O)Nc4cc(C)on4)cc3)c2C)cc1	ELG1 repair inh 13µM, RORgamma inh inconclusive
Cc1ccc(S(=O)(=O)N[C@H](C(=O)OCn2nnc3ccccc3c2=O)C(C)C)cc1	ELG1 repair inh 21µM
COc1ccnc(CSC(N)=Nc2ccccc2C(F)(F)F)c1	ELG1 repair inh inconclusive, RORgamma inh inconclusive
Fc1cccc(-n2cc(-c3ccccc3)c3c(=S)nc[nH]c32)c1	VP16 counter 0.631µM, ELG1 repair inh inconclusive, RORgamma inh 2.51µM
CCCCCCCC1=Cc2ccc(F)cc2C(C(C(C)=O)C(=O)OC)N1C(=O)OC (centres undefined)	none (no result: TSHR antag, ELG1 repair inh, B2AR arrestin)
Oc1c(N=NC(=S)Nc2ccccc2F)c2ccccc2n1Cc1ccccc1	VP16 counter 3.55µM, ELG1 repair inh 8.2µM, RORgamma inh 2.82µM
NCCCC[C@H](NC(=O)[C@H](Cc1c[nH]c2ccccc12)NC(=O)[C@H](CC(=O)O)NC(=O)[C@H](Cc1cnc[nH]1)NC(=O)[C@H](CO)NC(=O)[C@H](Cc1c[nH]c2ccccc12)NC(=O)[C@H](Cc1cnc[nH]1)NC(=O)[C@@H]1CCC(=O)N1)C(=O)N1CCC[C@H]1C(=O)NCC(N)=O	none (no result: TSHR antag, ELG1 repair inh, B2AR arrestin)
CN(c1ccc(C(=O)Nc2ccc(CC#N)cc2)cc1)S(C)(=O)=O	none
Cc1ccc(C(=O)N/N=C(/CC(=O)c2cccs2)C(F)(F)F)cc1	VP16 counter 7.1µM, RORgamma inh 11µM
CCCCNC(=S)NNC(=O)CCn1cc(C)cn1	VP16 counter 6.3µM, RORgamma inh 1.6µM
CCn1c(-c2ccccc2O)n[nH]c1=S	RORgamma inh 13µM
Cc1c(/C=N/NC(=O)c2cccs2)c2ccccc2n1Cc1ccccc1Cl	none
COc1ccc(C(=O)/C=C/Nc2ccc(S(=O)(=O)Nc3cccc(C(C)=O)c3)cc2)cc1	VP16 counter 5.6µM, ELG1 repair inh 23µM
